The panel holds about 79,000 compounds, 15% with a hit somewhere; the sample as a whole holds those more often. Calls of active or inactive are those of the source. Rule as the data show it: active = growth inhibition above about 70%; inactive = the rest.
Experiments:
[1] = NCI Yeast Anticancer Drug Screen. Data for the rad50 strain (AID 155);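 also: 0% = growth of vehicle-only cultures of the same strain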; conditions: S. cerevisiae rad50 strain growth inhibition; at 50.0 µM; active compounds read high
In short: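 Cells are treated with compound, grown, and their growth is then scored against vehicle-only cultures of the same repair-deficient yeast strain.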

[2] = NCI Yeast Anticancer Drug Screen. Data for the mec2-1 strain (AID 157); conditions: S. cerevisiae mec2-1 strain, at 50.0 µM, active compounds read high
In short: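 Growth inhibition is read against vehicle-treated controls after compound exposure of the mec2-1 yeast strain, which is defective in DNA damage repair or cell cycle control.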

[3] = NCI Yeast Anticancer Drug Screen. Data for the sgs1 mgt1 strain (AID 161);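 also: 0% = growth of cultures given vehicle only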; conditions: S. cerevisiae sgs1 mgt1 strain, at 50.0 µM, active compounds read high
In short: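 Compounds are added to genetically altered yeast, and growth is compared with cultures given vehicle alone to give percent inhibition.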

[4] = NCI Yeast Anticancer Drug Screen. Data for the cln2 rad14 strain (AID 165);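 also: 0% = growth equal to vehicle treated cultures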; conditions: S. cerevisiae cln2 rad14 strain, at 50.0 µM, active compounds read high
In short: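 Growth inhibition, relative to vehicle-treated controls, is the read-out. The test organism is a yeast strain with defined genetic alterations, cln2 rad14.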

[5] = NCI Yeast Anticancer Drug Screen. Data for the bub3 strain (AID 167); conditions: S. cerevisiae bub3 mutant strain, at 50.0 µM, active compounds read high
In short: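 Part of a panel of yeast mutants defective in DNA damage repair or cell cycle regulation. Each strain is grown with compound, and inhibition is calculated relative to solvent-treated cultures.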

[6] = NCI Yeast Anticancer Drug Screen. Data for the mlh1 rad18 strain (AID 175); conditions: S. cerevisiae mlh1 rad18 strain growth inhibition; at 50.0 µM; active compounds read high
In short: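 Cells of a genetically altered yeast strain, deficient in DNA damage repair, were treated with compound. Their growth was then compared with that of vehicle-treated cultures to give inhibition.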

Measured: growth inhibition

Cc1ccc2c(c1)CN(C)c1ccc(C)cc1CN2C
inactive: [1] 17.4% | [2] -11.8% | [3] 22.9% | [4] 21.8% | [5] 9.65% | [6] 31.1%

CO[C@@H]1C=C[C@@]23c4cc5c(cc4CN(C[C@@H]2O)[C@H]3C1)OCO5
inactive: [1] 3.95% | [2] -26.1% | [3] -11.9% | [4] 14.8% | [5] -16.1% | [6] -59.4%

CCc1nc(N)nc(N)c1-c1ccc2c(c1)nnn2CCc1ccccc1
inactive: [1] 11.2% | [2] 0.1% | [3] 3.6% | [4] 10.7% | [5] 5.05% | [6] 16.1%

CC1=C(C(=O)Nc2ccccc2C)C(c2ccc(Cl)cc2)C(C(=O)Nc2ccccc2C)=C(C)N1
inactive: [1] -3.3% | [2] 2.6% | [3] -5.2% | [4] 14.4% | [5] -8% | [6] 0%

CCN(CC)C(=O)/C(C)=C(\C)c1ccccc1
inactive: [1] -12.7% | [2] 11.8% | [3] -11.6% | [4] 8.3% | [5] 2.9% | [6] -1.45%

Nc1nc2c(c(=O)[nH]1)CN(CCCN1CCOCC1)CN2
inactive: [1] -36.2% | [2] -26.1% | [3] -19.1% | [4] 68% | [5] -30% | [6] 0%

CC1=CC(=O)c2c(C=O)c(O)c(O)c(C(C)C)c2C1=O
active: [1] 91% | [2] 93.4% | [3] 91.8% | [4] 91.1% | [5] 91.2% | [6] 90.8%

CC(C)=Cc1cc(CCC/C(C)=C/Cc2c(O)cc(C)c(C(=O)O)c2O)co1
inactive: [1] -9% | [2] -25.9% | [3] -1.75% | [4] -6.55% | [5] -18.9% | [6] -15.2%

O=C(CCCC(=O)N/N=C/c1ccc(I)cc1)N/N=C\c1ccc(I)cc1
inactive: [1] 29.9% | [2] 9% | [3] 25.2% | [4] 25.1% | [5] -1.05% | [6] 17.7%

N#Cc1nc(C2CCC2)oc1N
inactive: [1] 2.3% | [2] 5.85% | [3] -15.3% | [4] 18.6% | [5] 1.55% | [6] -41.5%

O=C(CCCCC(=O)Nc1ccc2[nH]c3ccccc3c(=O)c2c1)Nc1ccc2[nH]c3ccccc3c(=O)c2c1
inactive: [1] 0.35% | [2] 0.25% | [3] -3.1% | [4] -2.5% | [5] -3.45% | [6] 7.75%

O=C(Nc1ccccc1)c1cc2ccccc2oc1=O
inactive: [1] 6.95% | [2] -2.65% | [3] -4.5% | [4] 4.75% | [5] -13.2% | [6] 9.55%

CCn1c2ccc(C(=O)CCCN(C)C)cc2c2cc(C(=O)CCCN(C)C)ccc21
inactive: [1] 5.15% | [2] -33.3% | [3] 8.5% | [4] 4.05% | [5] 14.2% | [6] -21.9%

CCCCCCC(C)C(C#N)C(=O)OCC (stereo unspecified)
inactive: [1] -11.8% | [2] -11.8% | [3] -26.1% | [4] -4.15% | [5] -16.6% | [6] -14.3%

COc1cc2c(c(OC)c1OC)C(=O)[C@@H](O)[C@H]2N
inactive: [1] -10.4% | [2] -31.9% | [3] -13% | [4] -25.5% | [5] -23.8% | [6] -41.5%

CC(C)C1CCC2(CC1)CCN(CCCN(C)C)CC2
inactive: [1] -4.65% | [2] 25.3% | [3] 9.15% | [4] -23.6% | [5] 7.25% | [6] -7.65%

Cc1cc([O-])c([I+]c2ccccc2)c(=O)[nH]1
active: [1] 93.3% | [3] 97.8% | [4] 95.6% | [5] 95.5% | [6] 90.2%
inactive: [2] 66.8%

O=C(CN1CCCC1=O)CS(=O)(=O)c1ccccc1
inactive: [1] -14.5% | [2] -5.3% | [3] -20.3% | [4] -0.6% | [5] -9.6% | [6] 2.3%

O=C/C(Cl)=C\Nc1ccc(C(=O)O)cc1
inactive: [1] -0.25% | [2] 2.15% | [3] -0.2% | [4] -23.1% | [5] -0.4% | [6] -10.7%

O=[N+]([O-])c1ccc(-n2nnc3ccccc32)nc1
inactive: [1] -3.9% | [2] -4.85% | [3] -7.35% | [4] -16.6% | [5] 7.5% | [6] -9.75%

O=C1CCCCC1O (stereo unspecified)
inactive: [1] -18.4% | [2] -50.8% | [3] -15.2% | [4] 0.05% | [5] -13.8% | [6] -26.1%

COc1ccc(-c2nc(-c3cc4ccccc4oc3=O)cs2)cc1
inactive: [1] 13.1% | [2] 13.6% | [3] -12.1% | [4] 7.7% | [5] -18.4% | [6] -35.1%

CC(=O)NOCC1NC(=O)C(CONC(C)=O)NC1=O (stereo unspecified)
inactive: [1] 14% | [2] 18.1% | [3] -47.1% | [4] -3.4% | [5] -48.2% | [6] -54.6%

O=C(COc1ccc(Cl)c(Cl)c1)NCc1cccc([N+](=O)[O-])c1
inactive: [1] 4.9% | [2] -15.8% | [3] -8.4% | [4] 2.2% | [5] 14.9% | [6] 34%

CCCCNCC(=O)O[C@]1(CC)C(=O)OCc2c1cc1n(c2=O)Cc2cc3ccccc3nc2-1
active: [1] 78%
inactive: [2] 66.8% | [3] 49.5% | [4] 28.8% | [5] 40.2% | [6] 62.2%

CCOc1ccc2nc3cc(I)ccc3c(N)c2c1
inactive: [1] 8.15% | [2] -24.2% | [3] 14.6% | [4] -10.3% | [5] -0.05% | [6] 27.1%

CCCCCCCCCC(=O)N(C)OC
inactive: [1] 6.1% | [2] 4.3% | [3] 7.05% | [4] 1.3% | [5] -4.6% | [6] 18.1%

COc1ccc(NC(=O)CCC(=O)CC(=O)c2ccc(C)cc2)cc1
inactive: [1] -18.6% | [2] 31.1% | [3] 39.6% | [4] -23.4% | [5] 17.9% | [6] 36.2%

Cc1ccc(-c2oc3ccccc3c(=O)c2O)cc1
inactive: [1] 22.9% | [2] -9.9% | [3] 2.1% | [4] -5.3% | [5] 5.45% | [6] 7.65%

N#CCN1c2ccccc2CCC1Cl (stereo unspecified)
inactive: [1] -10.9% | [2] -17.6% | [3] -5.05% | [4] -7.45% | [5] 11.2% | [6] 12.4%

CCN(CC)C(C)(C)C(=O)/C=C/c1ccc(OC)cc1
inactive: [1] -11.6% | [2] -15.2% | [3] -33.3% | [4] 12.7% | [5] 9.65% | [6] -18.4%

Cc1[nH]c(=O)[nH]c(=O)c1C(=O)N(CCO)Cc1ccccc1
inactive: [1] -39.5% | [2] -21.4% | [3] -24.9% | [4] 7.7% | [5] 11.7% | [6] -15.9%

O=C1CC2CC(=O)C(S(=O)c3ccccc3)C2C1 (stereo unspecified)
inactive: [1] 6.25% | [2] 11.7% | [3] 20.1% | [4] 3.35% | [5] -1.6% | [6] 18.6%

COc1ccc(C2(C)c3ccccc3C(=O)C(C)(C)C2(C)CC(=O)O)cc1 (stereo unspecified)
inactive: [1] -0.65% | [2] 6.45% | [3] -1.8% | [4] -9.7% | [5] 5.05% | [6] 5.2%

COc1ccc(C(C2=C(O)CC(C)OC2=O)C2=C(O)CC(C)OC2=O)cc1 (stereo unspecified)
inactive: [1] -15.1% | [2] -5.4% | [3] -12.6% | [4] -14.2% | [5] -19.1% | [6] -10%

O=C(O)c1ccc2ccc(F)cc2c1Cc1ccccc1
inactive: [1] -4.15% | [2] -10.2% | [3] 12.9% | [4] 8.3% | [5] -1.4% | [6] -16.5%

O=C(CCCCCCCC(=O)OC(CCC1CCCO1)CCC1CCCO1)OC(CCC1CCCO1)CCC1CCCO1 (stereo unspecified)
inactive: [1] 6.1% | [2] -18.6% | [3] -4.5% | [4] -9.75% | [5] -6.5% | [6] 7.05%

Cc1cccc(/C=C/c2cccc[n+]2[O-])[n+]1[O-]
inactive: [1] 3.1% | [2] -11.2% | [3] -19.9% | [4] -31.8% | [5] -0.2% | [6] -5.25%

Nc1cc(Cl)c(F)cc1Cl
inactive: [1] -13.3% | [2] 0.25% | [3] -3.6% | [4] -28.8% | [5] 1.15% | [6] -14.2%

COC(=O)c1ccccc1N=Cc1cc(Cl)ccc1O
active: [6] 88.2%
inactive: [1] 21.5% | [2] 23.1% | [3] 35.9% | [4] 6.1% | [5] 19.6%

CCOC(=O)C(CCCCC(CN(CC)CC)(C(=O)OCC)c1ccccc1)(CN(CC)CC)c1ccccc1 (stereo unspecified)
inactive: [1] 29.4% | [2] -10.2% | [3] 11.7% | [4] 0.65% | [5] 2% | [6] 12.3%
